Source: PubChem BioAssay (EPA / NIEHS)
Records with an inconclusive call do not appear. Activity calls are given as the source filed them. How the source made its calls, unless noted: active means hit-call score of the fitted dose curve at least 0.9, where 1 is the maximum; inactive means score below 0.9.

Columns and labels:
[1] = molecular target: Bile acid receptor (Homo sapiens) (UniProt Q96RI1); experiment: ATG_FXR_TRANS: Attagene TRANS-FACTORIAL HepG2 Assay for Farnesoid X Receptor (FXR) (AID 2282979; active means hit-call score of the fitted dose curve at least 0.9, where 1 is the maximum;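 further: hits raise reporter mRNA above DMSO so AC50 marks FXR activation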); details: HepG2 Attagene TRANS FXR-GAL4 reporter transcription
Sequence of Bile acid receptor (Homo sapiens) (Q96RI1 whole entry, looked up, the tested form may be a part): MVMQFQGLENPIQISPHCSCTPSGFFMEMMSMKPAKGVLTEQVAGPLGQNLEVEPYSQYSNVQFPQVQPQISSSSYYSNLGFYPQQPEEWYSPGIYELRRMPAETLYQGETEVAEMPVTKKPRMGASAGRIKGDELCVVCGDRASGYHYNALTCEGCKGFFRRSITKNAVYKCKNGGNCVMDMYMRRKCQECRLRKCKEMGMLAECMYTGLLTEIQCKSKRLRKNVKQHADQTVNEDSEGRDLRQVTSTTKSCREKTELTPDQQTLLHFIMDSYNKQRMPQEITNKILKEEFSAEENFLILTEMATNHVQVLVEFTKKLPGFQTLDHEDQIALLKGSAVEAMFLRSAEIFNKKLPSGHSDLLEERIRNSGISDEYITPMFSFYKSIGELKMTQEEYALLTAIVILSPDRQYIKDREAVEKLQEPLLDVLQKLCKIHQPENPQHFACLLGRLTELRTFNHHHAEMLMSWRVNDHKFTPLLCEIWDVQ
In short: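 HepG2 cells transiently transfected with reporter constructs in which a chimeric FXR-GAL4 protein drives a GAL4-UAS reporter; 24 h compound exposure. Reporter mRNA measured by RT-PCR, FAM labelling, HpaI digestion and capillary electrophoresis; gain-of-signal versus DMSO.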

[2] = molecular target: Oxysterols receptor LXR-beta (Homo sapiens) (UniProt P55055); experiment: ATG_LXRb_TRANS: Attagene TRANS-FACTORIAL HepG2 Assay for human Liver X Receptor beta (LXRb) (AID 2282981; active means hit-call score of the fitted dose curve at least 0.9, where 1 is the maximum); details: HepG2 Attagene TRANS GAL4-LXRb reporter, mRNA
Sequence of Oxysterols receptor LXR-beta (Homo sapiens) (P55055 whole entry, looked up, the tested form may be a part): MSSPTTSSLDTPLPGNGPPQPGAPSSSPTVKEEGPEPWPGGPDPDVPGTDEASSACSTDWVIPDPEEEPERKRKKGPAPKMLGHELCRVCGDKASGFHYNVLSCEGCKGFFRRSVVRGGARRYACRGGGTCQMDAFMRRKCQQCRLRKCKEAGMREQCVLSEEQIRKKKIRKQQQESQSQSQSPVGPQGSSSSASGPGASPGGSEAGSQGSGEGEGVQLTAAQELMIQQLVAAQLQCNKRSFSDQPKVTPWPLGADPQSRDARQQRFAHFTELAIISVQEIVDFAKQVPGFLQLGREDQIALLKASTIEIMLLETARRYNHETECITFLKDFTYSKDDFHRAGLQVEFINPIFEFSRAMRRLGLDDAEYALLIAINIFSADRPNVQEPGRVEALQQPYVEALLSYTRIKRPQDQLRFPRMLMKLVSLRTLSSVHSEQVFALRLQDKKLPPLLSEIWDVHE
In short: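 Gain-of-signal mRNA reporter endpoint, DMSO as negative control. Transiently transfected HepG2 cells carrying the NR-Gal4 chimera and GAL4-UAS reporter units were treated 24 h; transcripts quantified by RT-PCR and capillary electrophoresis fluorescence.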

[3] = molecular target: Hepatocyte nuclear factor 4-alpha (Homo sapiens) (UniProt P41235); experiment: ATG_HNF4a_TRANS: Attagene TRANS-FACTORIAL HepG2 Assay for human Hepatocyte Nuclear Factor 4 alpha (HNF4a) (AID 2282982; active means hit-call score of the fitted dose curve at least 0.9, where 1 is the maximum); details: HepG2 HNF4a transactivation reporter, mRNA readout
Sequence of Hepatocyte nuclear factor 4-alpha (Homo sapiens) (P41235 whole entry, looked up, the tested form may be a part): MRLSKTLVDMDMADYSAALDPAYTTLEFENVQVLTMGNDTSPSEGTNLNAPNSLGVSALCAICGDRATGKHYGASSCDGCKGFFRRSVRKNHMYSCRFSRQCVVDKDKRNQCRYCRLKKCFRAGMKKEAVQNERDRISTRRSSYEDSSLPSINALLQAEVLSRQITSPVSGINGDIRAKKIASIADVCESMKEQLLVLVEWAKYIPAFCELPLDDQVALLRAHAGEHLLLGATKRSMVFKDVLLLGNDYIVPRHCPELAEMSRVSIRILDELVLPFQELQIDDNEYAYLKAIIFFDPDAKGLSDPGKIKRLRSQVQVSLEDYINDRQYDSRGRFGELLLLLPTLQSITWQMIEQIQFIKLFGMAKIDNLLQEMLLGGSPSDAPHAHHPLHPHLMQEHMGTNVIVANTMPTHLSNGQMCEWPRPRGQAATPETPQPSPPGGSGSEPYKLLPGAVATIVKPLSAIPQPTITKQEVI
In short: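 Gain-of-signal mRNA induction, relative to DMSO vehicle, was read after 24 h compound treatment of HepG2 cells bearing transfected GAL4-UAS reporters. Detection used RT-PCR, 6-FAM primer extension and capillary electrophoresis.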

[4] = ATG_M_06_TRANS: Attagene TRANS-FACTORIAL HepG2 Assay for M06 Transcription Factor (Internal Marker) (AID 2282983; active means hit-call score of the fitted dose curve at least 0.9, where 1 is the maximum); details: HepG2 Attagene TRANS M06 internal marker reporter
In short: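 HepG2 cells transiently transfected with multiplexed GAL4-UAS reporter transcription units; after 24 h compound exposure, reporter mRNA measured by RT-PCR, FAM-labelled primer extension, HpaI digestion and capillary electrophoresis. Gain-of-signal fitted versus DMSO baseline; background control readout.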

[5] = molecular target: Nuclear receptor subfamily 4 group A member 2 (Homo sapiens) (UniProt P43354); experiment: ATG_NURR1_TRANS: Attagene TRANS-FACTORIAL HepG2 Assay for human Nuclear Receptor Related Protein 1 (NURR1) (AID 2282985; active means hit-call score of the fitted dose curve at least 0.9, where 1 is the maximum); details: HepG2 Attagene TRANS reporter, mRNA readout
Sequence of Nuclear receptor subfamily 4 group A member 2 (Homo sapiens) (P43354 whole entry, looked up): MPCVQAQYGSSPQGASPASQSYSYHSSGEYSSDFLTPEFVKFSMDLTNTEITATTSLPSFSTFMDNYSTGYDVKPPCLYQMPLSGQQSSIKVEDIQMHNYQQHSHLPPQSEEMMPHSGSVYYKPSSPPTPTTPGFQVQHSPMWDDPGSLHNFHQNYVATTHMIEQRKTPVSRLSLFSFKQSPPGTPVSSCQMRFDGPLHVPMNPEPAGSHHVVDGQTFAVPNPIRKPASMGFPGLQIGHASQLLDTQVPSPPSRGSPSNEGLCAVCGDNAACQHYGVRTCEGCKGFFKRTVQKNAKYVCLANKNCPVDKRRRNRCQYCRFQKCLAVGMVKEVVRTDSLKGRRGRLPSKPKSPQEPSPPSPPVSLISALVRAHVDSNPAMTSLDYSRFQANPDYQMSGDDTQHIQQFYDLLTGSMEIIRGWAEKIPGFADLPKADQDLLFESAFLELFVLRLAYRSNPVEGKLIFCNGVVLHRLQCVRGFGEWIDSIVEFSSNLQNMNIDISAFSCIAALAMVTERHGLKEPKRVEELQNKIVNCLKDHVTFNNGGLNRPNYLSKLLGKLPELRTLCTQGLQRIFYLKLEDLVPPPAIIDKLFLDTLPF
In short: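 HepG2 / transient MRTU transfection / 24 h compound exposure / RT-PCR + CE fluorescence of reporter mRNA / gain-of-signal vs DMSO.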

[6] = molecular target: Transcriptional activator Myb (Homo sapiens) (UniProt P10242); experiment: ATG_Myb_CIS: Attagene CIS-FACTORIAL HepG2 Assay for human Myeloblastosis (Myb) Proto-Oncogene Transcription Factor (AID 2282986); details: HepG2 Attagene CIS-FACTORIAL Myb reporter transcription; actives raise or lower the signal
Sequence of Transcriptional activator Myb (Homo sapiens) (P10242 whole entry, looked up): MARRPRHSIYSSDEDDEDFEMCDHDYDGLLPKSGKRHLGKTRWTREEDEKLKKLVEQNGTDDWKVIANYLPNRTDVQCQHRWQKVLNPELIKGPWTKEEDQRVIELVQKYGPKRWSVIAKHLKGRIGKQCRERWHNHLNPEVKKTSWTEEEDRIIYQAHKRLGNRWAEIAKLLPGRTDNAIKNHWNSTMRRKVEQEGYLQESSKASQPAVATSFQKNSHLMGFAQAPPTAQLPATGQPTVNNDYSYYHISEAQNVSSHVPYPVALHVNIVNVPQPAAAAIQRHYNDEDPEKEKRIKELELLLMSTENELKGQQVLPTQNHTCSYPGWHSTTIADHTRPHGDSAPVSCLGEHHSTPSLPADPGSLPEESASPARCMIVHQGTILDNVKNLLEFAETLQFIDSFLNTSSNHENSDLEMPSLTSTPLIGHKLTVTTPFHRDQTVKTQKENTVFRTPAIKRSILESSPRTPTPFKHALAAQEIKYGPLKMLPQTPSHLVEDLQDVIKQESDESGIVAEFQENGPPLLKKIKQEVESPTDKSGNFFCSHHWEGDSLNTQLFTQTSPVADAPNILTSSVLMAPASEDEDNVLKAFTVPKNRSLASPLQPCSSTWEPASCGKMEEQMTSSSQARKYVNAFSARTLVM
In short: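 Reporter mRNA is quantified by RT-PCR and capillary electrophoresis 24 h after dosing HepG2 cells transfected with cis-regulated reporter units, which track endogenous transcription factor activity. Gain and loss of signal are fitted versus DMSO baseline.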

[7] = molecular target: Nuclear respiratory factor 1 (Homo sapiens) (UniProt Q16656); experiment: ATG_NRF1_CIS: Attagene CIS-FACTORIAL HepG2 Assay for human Nuclear Respiratory Factor 1 (NRF1) Orphan Gene (AID 2282987); details: HepG2 NRF1 cis-element reporter, Attagene multiplex; actives raise or lower the signal
Sequence of Nuclear respiratory factor 1 (Homo sapiens) (Q16656 whole entry, looked up): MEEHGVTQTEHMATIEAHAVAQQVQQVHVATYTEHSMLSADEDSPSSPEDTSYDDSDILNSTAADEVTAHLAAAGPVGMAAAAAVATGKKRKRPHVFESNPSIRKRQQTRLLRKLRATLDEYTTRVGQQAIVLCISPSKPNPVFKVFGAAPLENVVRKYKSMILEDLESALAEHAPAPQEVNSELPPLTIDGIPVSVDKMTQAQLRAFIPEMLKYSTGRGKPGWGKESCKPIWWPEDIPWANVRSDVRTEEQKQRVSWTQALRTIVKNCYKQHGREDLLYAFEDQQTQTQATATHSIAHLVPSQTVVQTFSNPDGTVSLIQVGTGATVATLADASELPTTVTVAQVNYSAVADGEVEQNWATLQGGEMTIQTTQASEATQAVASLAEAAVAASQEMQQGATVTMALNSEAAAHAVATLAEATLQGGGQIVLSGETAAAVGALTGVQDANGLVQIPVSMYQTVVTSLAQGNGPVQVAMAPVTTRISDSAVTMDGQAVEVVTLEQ
In short: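 Endogenous NRF1-driven reporter transcription in transfected HepG2 cells after 24 h treatment. Readout: RT-PCR products, 6-FAM labelled and resolved by capillary electrophoresis; changes fitted both directions relative to DMSO.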

[8] = ATG_NFI_CIS: Attagene CIS-FACTORIAL HepG2 Assay for human Nuclear Factor I (NFI) (AID 2282989); details: HepG2 cis-regulatory reporter, NFI response element transcription; actives raise or lower the signal
In short: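 Reporter transcription driven by endogenous transcription factors in HepG2 cells; 24 h treatment. Quantitation by labelled RT-PCR fragments on capillary electrophoresis, gain- or loss-of-signal relative to DMSO.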

[9] = molecular target: Myc proto-oncogene protein (Homo sapiens) (UniProt P01106); experiment: ATG_Myc_CIS: Attagene CIS-FACTORIAL HepG2 Assay for human Myelocytomatosis (Myc) Proto-Oncogene Transcription Factor (AID 2282990); details: HepG2, Attagene cis-reporter transcription factor activity; actives raise or lower the signal
Sequence of Myc proto-oncogene protein (Homo sapiens) (P01106 whole entry, looked up): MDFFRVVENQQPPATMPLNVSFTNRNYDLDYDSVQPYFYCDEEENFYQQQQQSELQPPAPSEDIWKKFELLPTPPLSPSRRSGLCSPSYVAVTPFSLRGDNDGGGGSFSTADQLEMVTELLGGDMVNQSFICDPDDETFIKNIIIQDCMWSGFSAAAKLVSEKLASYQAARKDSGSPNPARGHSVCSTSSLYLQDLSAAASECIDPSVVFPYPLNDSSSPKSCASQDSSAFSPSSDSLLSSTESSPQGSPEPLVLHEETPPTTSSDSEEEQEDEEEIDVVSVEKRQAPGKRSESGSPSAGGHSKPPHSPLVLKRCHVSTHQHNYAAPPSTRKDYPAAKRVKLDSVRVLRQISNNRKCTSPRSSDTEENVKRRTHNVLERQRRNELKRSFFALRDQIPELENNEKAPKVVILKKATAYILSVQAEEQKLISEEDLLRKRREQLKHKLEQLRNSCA
In short: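 Transiently transfected HepG2 cells bearing cis-promoter reporter units for endogenous transcription factors; 24 h exposure. Reporter mRNA measured by RT-PCR, 6-FAM primer extension, HpaI cut and capillary electrophoresis; bidirectional fit relative to DMSO.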

[10] = ATG_NF_kB_CIS: Attagene CIS-FACTORIAL HepG2 Assay for human Nuclear Factor Kappa B (NF-kB) (AID 2282991); details: HepG2 Attagene cis-factorial NF-kB reporter mRNA; actives raise or lower the signal
In short: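 Readout is reporter transcript level, gain or loss versus DMSO, measured 24 h post-dose via RT-PCR, fluorescent labelling and capillary electrophoresis. Human HepG2 liver cells carried transiently transfected CIS reporter constructs reflecting endogenous factors.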

[11] = ATG_NRF2_ARE_CIS: Attagene CIS-FACTORIAL HepG2 Assay for human Nuclear Factor Erythroid 2 Related Factor 2 (NFR2) response to Antioxidant Response Elements (ARE) (AID 2282992); details: HepG2 Attagene ARE/NRF2 reporter, transcription factor activity; actives raise or lower the signal;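 on AC50: reporter mRNA level measured by RT-PCR and capillary electrophoresis fluorescence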
In short: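 Cis-factorial assay: transfected HepG2 reporter library, 24 h dosing, mRNA readout via RT-PCR/CE; DMSO-referenced bidirectional analysis.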

[12] = ATG_Oct_MLP_CIS: Attagene CIS-FACTORIAL HepG2 Assay for human Octamer-Binding Transcription Factor (Oct) (AID 2282993); details: HepG2 Attagene cis-factorial Oct reporter, mRNA; actives raise or lower the signal
In short: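 Transfected HepG2 cells, 24 h treatment. Reporter mRNA quantified by RT-PCR–capillary electrophoresis; bidirectional fitting against DMSO.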

[13] = molecular target: Cellular tumor antigen p53 (Homo sapiens) (UniProt P04637); experiment: ATG_p53_CIS: Attagene CIS-FACTORIAL HepG2 Assay for human p53 Transcription Factor (AID 2282994); details: HepG2 p53 cis-element reporter, Attagene mRNA; actives raise or lower the signal
Sequence of Cellular tumor antigen p53 (Homo sapiens) (P04637 whole entry, looked up): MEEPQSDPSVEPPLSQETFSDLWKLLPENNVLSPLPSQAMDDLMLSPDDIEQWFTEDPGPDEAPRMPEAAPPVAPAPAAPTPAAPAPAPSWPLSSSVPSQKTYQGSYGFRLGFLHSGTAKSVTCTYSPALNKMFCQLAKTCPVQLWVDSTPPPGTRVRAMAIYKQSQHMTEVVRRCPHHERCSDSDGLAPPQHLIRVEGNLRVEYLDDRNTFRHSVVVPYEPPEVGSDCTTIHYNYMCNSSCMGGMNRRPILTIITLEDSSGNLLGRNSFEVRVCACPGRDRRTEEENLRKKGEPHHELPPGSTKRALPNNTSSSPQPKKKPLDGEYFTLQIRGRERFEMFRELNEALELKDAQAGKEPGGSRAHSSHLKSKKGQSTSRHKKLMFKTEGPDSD
In short: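 Using HepG2 hepatoma cells carrying cis-acting multiplexed reporters, mRNA induction is detected after a 24 h exposure. Gain- and loss-of-signal responses are fitted relative to DMSO-treated cells.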

[14] = molecular target: Glucocorticoid receptor (Homo sapiens) (UniProt P04150); experiment: ATG_GR_TRANS: Attagene TRANS-FACTORIAL HepG2 Assay for human Glucocorticoid Receptor (GR) (AID 2282978; active means hit-call score of the fitted dose curve at least 0.9, where 1 is the maximum;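 further: activators score as hits since higher reporter transcript over DMSO is fitted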); details: HepG2 Attagene TRANS GR reporter, mRNA transcription
Sequence of Glucocorticoid receptor (Homo sapiens) (P04150 whole entry, looked up, the tested form may be a part): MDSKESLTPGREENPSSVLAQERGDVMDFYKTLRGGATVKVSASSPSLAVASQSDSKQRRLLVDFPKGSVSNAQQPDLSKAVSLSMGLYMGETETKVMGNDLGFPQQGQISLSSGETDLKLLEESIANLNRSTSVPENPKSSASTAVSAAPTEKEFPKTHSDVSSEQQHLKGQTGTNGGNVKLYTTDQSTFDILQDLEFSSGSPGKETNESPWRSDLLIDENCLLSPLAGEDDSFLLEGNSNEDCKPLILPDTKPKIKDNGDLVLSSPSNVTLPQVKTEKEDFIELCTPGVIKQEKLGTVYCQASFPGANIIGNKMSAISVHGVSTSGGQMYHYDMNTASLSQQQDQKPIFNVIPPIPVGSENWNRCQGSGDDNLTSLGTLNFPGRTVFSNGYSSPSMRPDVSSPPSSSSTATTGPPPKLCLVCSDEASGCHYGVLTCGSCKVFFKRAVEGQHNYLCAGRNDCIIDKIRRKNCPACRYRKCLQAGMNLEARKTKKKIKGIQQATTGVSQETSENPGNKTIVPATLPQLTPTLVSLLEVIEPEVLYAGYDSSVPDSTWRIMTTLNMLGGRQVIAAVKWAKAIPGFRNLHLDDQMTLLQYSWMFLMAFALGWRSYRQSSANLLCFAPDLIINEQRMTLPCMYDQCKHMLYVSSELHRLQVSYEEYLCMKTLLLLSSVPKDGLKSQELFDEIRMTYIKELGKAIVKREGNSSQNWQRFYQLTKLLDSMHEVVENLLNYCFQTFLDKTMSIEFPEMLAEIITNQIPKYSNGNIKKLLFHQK
In short: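 Readout is reporter transcript from a chimeric GR-Gal4 acting on GAL4-UAS in transfected human HepG2 liver cells after 24 h exposure, quantified by RT-PCR and capillary electrophoresis. Activation fitted upward against DMSO.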

[15] = ATG_M_32_TRANS: Attagene TRANS-FACTORIAL HepG2 Assay for M32 Transcription Factor (Internal Marker) (AID 2282984; active means hit-call score of the fitted dose curve at least 0.9, where 1 is the maximum); details: HepG2 Attagene TRANS M32 internal marker reporter
In short: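 Capillary electrophoresis of 6-FAM-labelled reporter fragments gives the signal; data fitted for gain over DMSO negative control. Source: HepG2 cells bearing transient multiple reporter transcription units, 24 h exposure.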

Measured: AC50

CC12CCC(C1)C(C)(C)C2O (stereo not given)
inactive: [1] | [2] | [3] | [4] | [5] | [6] | [7] | [8] | [9] | [10] | [11] | [12] | [13]

C[C@H](CCC(=O)O)[C@H]1CC[C@H]2[C@@H]3CC[C@@H]4C[C@H](O)CC[C@]4(C)[C@H]3CC[C@]12C
active: [5] 27.7 µM | [8] 100 µM | [9] 156 µM | [11] 45.4 µM | [13] 100 µM
inactive: [14] | [4] | [15] | [6] | [7] | [12]

CC(C)(C)c1ccc(S)cc1
inactive: [14] | [4] | [15] | [6] | [8] | [9] | [12] | [13]
active: [11] 16.1 µM

CC(=O)C1=C(C)[C@@H]2C[C@@]3(C1)[C@H](C)CC[C@H]3C2(C)C
inactive: [1] | [15] | [5] | [6] | [7] | [12]
active: [8] 137 µM | [11] 70.1 µM

CCOC(=O)C(=O)OCC
inactive: [14] | [3] | [6] | [7] | [8] | [9] | [10] | [11] | [12] | [13]

C=CC(O)CCCCC (stereo not given)
inactive: [1] | [3] | [4] | [6] | [7] | [8] | [13]
active: [11] 38 µM | [12] 45.6 µM
